Screens from PubChem.
Shown are actives, neighbours in structure and some others; about 21% of the full set was active somewhere.
MRP reversal: MRP-mediated drug resistance reversal. H69AR cells + 2 uM doxorubicin, CellTiter-Glo, 72 h. differential viability (reversal), % at 10 µM. 0.04% of 85,000 active. AID 602;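 active means viability drop by adding the cancer drug above about 55%, with treated viability meeting a 40% cutoff, limit read from the data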;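 further: viability without doxorubicin minus viability with 2 µM doxorubicin for each compound; larger differential means the compound sensitizes cells more to doxorubicin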
CYP2C19 activ: activators of human cytochrome P450 2C19 | 96,000 tested, under 10 active | P33261 | activation factor at 5 µM | recombinant CYP2C19, luciferin-H EGE luminescence; active compounds read high; 0 = fully inhibited enzyme, 1 = untreated enzyme | AID 1025;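 active means activation factor of at least 2 at 5 µM in the primary screen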;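 further: 0 = wells with 2.5 mM tranylcypromine and 1 = vehicle-only wells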
Target sequence (P33261 whole entry, looked up): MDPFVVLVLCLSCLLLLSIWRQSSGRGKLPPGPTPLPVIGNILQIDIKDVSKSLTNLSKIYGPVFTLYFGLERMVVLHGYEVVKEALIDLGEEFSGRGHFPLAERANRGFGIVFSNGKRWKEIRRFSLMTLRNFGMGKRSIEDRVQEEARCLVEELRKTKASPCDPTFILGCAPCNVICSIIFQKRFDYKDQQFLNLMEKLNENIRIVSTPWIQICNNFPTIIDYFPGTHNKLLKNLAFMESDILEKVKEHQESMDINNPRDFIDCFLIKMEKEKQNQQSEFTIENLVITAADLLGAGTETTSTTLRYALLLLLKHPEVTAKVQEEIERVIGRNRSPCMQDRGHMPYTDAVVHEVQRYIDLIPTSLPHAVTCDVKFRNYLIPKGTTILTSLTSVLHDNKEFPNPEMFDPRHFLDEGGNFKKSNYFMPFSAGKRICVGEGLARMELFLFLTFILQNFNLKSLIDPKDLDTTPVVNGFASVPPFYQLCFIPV
CYP2C19 inhib: inhibitors of human CYP2C19 | P33261 | 21% of 96,000 active | inhibition, % at 5 µM | CYP2C19 Supersomes, luciferin-H EGE luminescence, 30 min;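 active means CYP2C19 inhibition above a set limit at 5 µM in the primary screen, cut at about 50% in these data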;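 further: plate controls were negative control wells for no effect and 2.5 mM tranylcypromine positive control for full effect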
CYP2C9 inhib: blocks human cytochrome P450 2C9; CYP2C9 Supersomes, luciferin-H conversion, luminescence; inhibition, % at 5 µM; 20% of 96,000 active; AID 777;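 active means blocking of liver enzyme CYP2C9 beyond about 50% at 5 µM, limit read from the data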
CYP2C9 act: CYP2C9 (human) activation. P11712. 1.4% of 96,000 active. activation factor at 5 µM. recombinant CYP2C9, luciferin-H conversion, luminescence; active compounds read high; factor 1 = untreated enzyme, 0 = blocked. AID 1024;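 active means activation factor of 2 or more for CYP2C9 at a 5 µM dose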;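 further: 0 = sulfaphenazole-blocked wells and 1 = vehicle-only wells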
MRP1 act: MRP-1 activation; H69AR cells + doxorubicin, viability rescue, CellTiter-Glo; viability increase, % at 10 µM; 0.61% of 140,000 active; AID 799;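 active means viability gain under doxorubicin at or above a set limit, the compound median plus 3 SD, cut at about 4.7% in these data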;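 further: MRP-1 overexpressing cells given doxorubicin 25 µM after compound pretreatment; 18-22 h compound pretreatment then 72 h with doxorubicin before readout; 0% = doxorubicin-only wells and 100% = vehicle-treated cells without doxorubicin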
An asterisk follows results filed as active; nt = no result shown.

SMILES	MRP reversal	CYP2C19 activ	CYP2C19 inhib	CYP2C9 inhib	CYP2C9 act	MRP1 act
CC(=O)C1=C(C)Nc2ncnn2C1c1ccc(Cl)cc1Cl (stereo not given)	13	0.3	68*	30	0.7	0
COc1ccc(CNCc2ccco2)cc1OCc1ccccc1	nt	0.4	65*	-5	1.1	-2
Cc1ccc(OCC(=O)N(Cc2ccccc2)C(C)C)c([N+](=O)[O-])n1	nt	nt	nt	nt	nt	-1
Cc1cccc(-n2c(SCC(=O)Nc3ncc(Cl)cc3Cl)nc3ccccc32)c1	nt	nt	nt	nt	nt	5.9*
COCCn1c(SCc2cccnc2)nnc1-c1c[nH]c2ccccc12	16	0.2	75*	55*	0.4	-3
CC(c1ccccc1)C(CC(=O)O)C(=O)NC1CCCCC1 (stereo not given)	14	0.9	7	-26	1.3	0
COc1ccc(NC(=O)Nc2cc(C)ccc2OC)cc1	5	0.1	95*	39	0.6	0
Cc1nc2ccc(C(C(F)(F)F)(C(F)(F)F)C(F)(F)F)cc2[nH]1	0	0.6	42	63*	0.4	-3
CCOn1c(=O)c(-c2cccs2)[n+]([O-])c2ccccc21	1	0.4	58*	53*	0.5	-1
CCOC(=O)C1C(=O)CC(C)(O)C(C(=O)OCC)C1c1ccco1 (stereo not given)	3	0.7	30	-2	1	-1
N#Cc1cc(-c2ccccc2)cnc1Sc1ccccc1	nt	0.7	28	78*	0.2	-1
CCCCCCCCS(=O)c1sc2nc3c(cc2c1N)CCCC3 (stereo not given)	7	nt	nt	nt	nt	0
CCSc1nc2cc(OC)c(OC)cc2c(=O)n1CC	-15	0.6	36	52*	0.5	-2
Cc1ccc(-c2cc(C(=O)N/N=C\c3cnn(C)c3C)c3ccccc3n2)cc1C	nt	0.1	87*	99*	0	-5
Cc1nc(CS(=O)(=O)c2ccc(Cl)cc2)cc(Sc2ccccc2Cl)n1	nt	0.5	52*	67*	0.3	0
CCOc1ccc2c(c1)-c1c(ssc1=S)C(C)(C)N2C(=O)c1ccco1	nt	nt	nt	nt	nt	-2
CCc1ccccc1NC(=O)NC1CCCCC1	8	0.8	19	3	1	-1
CCOc1ccc(N(CC(=O)NN=C2CCN(C)CC2)S(C)(=O)=O)cc1	nt	nt	nt	nt	nt	-2
COc1c(Cl)cc(Cl)cc1/C=C/C(=O)c1ccc(NC(=O)c2cccs2)cc1	nt	nt	nt	nt	nt	-5
CCCCCC(=O)N1CCCC(c2nc(-c3ccc(OC)cc3)no2)C1 (stereo not given)	-9	0.4	64*	67*	0.3	-4
CC(C)(NCc1ccccc1Cl)C(=O)O	2	nt	nt	nt	nt	nt
O=C(CCSc1nnc(-c2ccncc2)o1)Nc1ccc(F)cc1	-8	0.1	85*	57*	0.4	-3
CCOC(=O)C1C(=O)NC(c2ccccc2)=NC1c1ccc(F)cc1 (stereo not given)	nt	0.4	58*	39	0.6	-2
O=C1CC(c2ccco2)CC(O)=C1C=NCCN1CCN(C(=O)Nc2ccc(Cl)cc2)CC1 (stereo not given)	nt	nt	nt	nt	nt	1
Cc1c(/C=N/NC(=O)CNc2ccccc2)c2ccccn2c1C(=O)c1ccccc1	nt	nt	nt	nt	nt	0
SMILES	MRP reversal	CYP2C19 activ	CYP2C19 inhib	CYP2C9 inhib	CYP2C9 act	MRP1 act
CCOC(=O)N1CCN(C(=O)CN2C(=O)COc3ccc(C)cc32)CC1	-8	0.9	12	6	0.9	-1
COc1ccc(OC)c(NC(=O)c2c(NC(=O)CNCc3ccco3)sc3c2CCC3)c1	-6	0.7	34	65*	0.4	-1
Oc1ccc(-c2[nH]ncc2-c2cccc3cccnc23)c(O)c1	-2	0.5	54*	53*	0.5	-4
CC(C)C1(C)C(=O)N=C2c3ccccc3C(=O)N21 (stereo not given)	9	0.7	33	2	1	-2
CCOC(=O)C1CCN(C(=O)Nc2ccccc2Cl)CC1	3	0.4	65*	5	0.9	-2
O=C(CN1CCCCCC1)NCCc1ccc(F)cc1	7	0.3	66*	15	0.8	-3
Cc1cccc(NC(=O)CSc2nnc(-c3cnccn3)n2Cc2ccco2)c1	-2	0.9	5	49	0.5	-4
O=[N+]([O-])c1cccc(Cl)c1NCCNS(=O)(=O)c1ccccc1	nt	0.4	60*	-105	2*	-3
CCOC(=O)c1ccc(NC(=O)Cn2cccc2)cc1	2	0.8	21	35	0.7	1
CC(=O)c1cc(F)c(N2CCN(C(=O)c3ccco3)CC2)cc1C	9	0.4	60*	25	0.7	-1
CCCS(=O)(=O)n1nc(-c2ccc(C)cc2)cc1N	0	0.1	91*	67*	0.3	-1
COC(=O)c1cc2ccsc2n1CC(=O)NCC1CCCO1 (stereo not given)	12	0.6	36	8	0.9	-3
